Pf apPOL inh – Pf-apPOL DNA polymerase inhibition. Recombinant Pf-apPOL, molecular beacon fluorescence, 1.5 h. inhibition, % at 10 µM. hit rate 0.25% among 210,000. AID 1794808
mHTT CaM bind – mHTT-calmodulin interaction abrogation | AlphaScreen His-mHTT/GST-CaM binding, luminescence | hit rate 3.6% among 190,000 | inhibition, % at 15 µM
Large screens that a line does not name were inactive. An excerpt weighted towards active compounds, which were near 3.6% of everything screened. Rule as the data show it: active = inhibition above about 50%; inactive = the rest.

O=C1C(Nc2ccc(F)c(F)c2)=C(N2CCOCC2)C(=O)c2ccccc21	none
Oc1ccc2nc(-c3ccccc3)[nH]c2c1	none
O=C(NCCC1CCN(C(=O)c2ccccc2)CC1)c1ccco1	none
O=C(Nc1ccncc1)c1c(O)c2cccc3c2n(c1=O)CC3	none
O=C(Cc1csc(NC(=O)c2ccsc2)n1)Nc1cccnc1	none
CC1CC(C)CN(S(=O)(=O)c2ccc(F)c(C(=O)NC3CCCCC3)c2)C1 (stereo unspecified)	none
O=C(c1ccc(Cn2c(=O)[nH]c3ccccc3c2=O)cc1)N1CCc2ccccc2C1	mHTT CaM bind 59.8
O=C(NNC(=S)Nc1cc(C(F)(F)F)cc(C(F)(F)F)c1)c1cccs1	none (no result: mHTT CaM bind)
O=C(Cc1cccc(F)c1)Nc1nnc(C2CC(=O)N(c3ccc(Cl)cc3)C2)o1 (stereo unspecified)	none
CC(C)c1cc(C2CCCN2C(=O)c2cc(-c3ccc(F)cc3)no2)no1 (stereo unspecified)	none
Cc1cccc2[nH]c(-c3ccc(NC(=O)c4ccc(N)cc4)cc3)nc12	none
CCC(=O)Nc1cccc(-c2noc(C3CCCN(C(=O)c4ccccc4C)C3)n2)c1 (stereo unspecified)	none
O=C(Nc1ccc2ncnc(N3CCCCC3)c2c1)c1cccc(F)c1	none
COc1ccc(C2/C=C\CN(Cc3ccco3)[C@@H](C)C(=O)N2Cc2ccc(F)cc2)cc1 (stereo partly specified)	mHTT CaM bind 93
COc1ccc(C2CCCN2C(=O)Cc2c(F)cccc2Cl)cc1 (stereo unspecified)	none
O=C(Nc1ccc(Nc2ccccc2)cc1)c1ccc(Br)o1	mHTT CaM bind 61
Cc1ccc(CC(=O)N2CCC(c3nc(C(=O)N4CCOCC4)c(C)o3)CC2)cc1	none
Clc1ccc(C2CC(c3ccccc3)Nc3nnnn32)cc1 (stereo unspecified)	none
Cc1ccc(NC(=O)Cn2nc(N(C)C)c3ccccc3c2=O)cc1Cl	mHTT CaM bind 80.5
CCOc1cc(/C=C2/C(=O)ON=C2C)ccc1OCc1cccc(Cl)c1	mHTT CaM bind 99.0
CCNc1ccc(Br)cc1-c1nc2ccccc2n(CC)c1=O	mHTT CaM bind 52
COc1ccc2[nH]cc(CCN3CC(C(=O)Nc4nnc(C(C)(C)C)s4)CC3=O)c2c1 (stereo unspecified)	none
CCc1cccc(OCCCN2CCCCC2)c1	none
O=S(=O)(c1ccc(Cl)cc1)N1CCN(c2ccc(F)cc2)CC1	none
CCNC(=O)c1ccc2c(c1)N(S(=O)(=O)c1ccccc1)CC2	none
Cc1ccc2n1CCN(C(=O)NCCc1ccccc1)C2C(C)C (stereo unspecified)	mHTT CaM bind 54
O=C(Cc1ccc(F)cc1)Nc1nnc(-c2ccc3c(c2)CCCC3)o1	none
COc1ccc(C2CC(c3cc(F)ccc3O)=NN2)c(OC)c1 (stereo unspecified)	mHTT CaM bind 56
COCCN=C1Nc2ccccc2NC12CCCN(C(=O)Nc1ccc(F)cc1F)C2 (stereo unspecified)	mHTT CaM bind 100
COc1cccc(C2C=C(c3ccc(F)cc3)Nc3ncnn32)c1OC (stereo unspecified)	mHTT CaM bind 56
O=[N+]([O-])c1ccc(NN=C2CCCCCC2c2ccccc2)c([N+](=O)[O-])c1 (stereo unspecified)	none (no result: mHTT CaM bind)
O=C(Nc1ccccc1F)N1CCC(CCOc2ccccc2)CC1	none
Cc1nc2c(C(=O)NC3CCCCC3C)cnn2c(C)c1Cc1ccccc1 (stereo unspecified)	none
O=C(Nc1cc2ccccc2oc1=O)c1ccc(Cl)c([N+](=O)[O-])c1	none
O=[N+]([O-])c1ccccc1CNc1ccc2cn[nH]c2c1	mHTT CaM bind 59
COc1ccc2nc(-c3ccc(OC)c(NC(=O)CC4CCCC4)c3)cn2n1	none
O=C(CSc1ncccn1)OCc1cc(-c2cccs2)on1	none
CCn1c(C2CCN(S(=O)(=O)c3ccccc3)C2)nc2cccnc21 (stereo unspecified)	none
Cc1ccccc1C(=O)NCCSc1c(C)[nH]c2ccccc12	none
O=C(CSC1=NCCS1)NCCSCc1ccco1	none (no result: mHTT CaM bind)
CC(=O)N1CCC2(CC1)N=C(c1ccccc1O)CC(c1ccc(Cl)cc1)N2 (stereo unspecified)	none
c1cnc2nc(-c3ccsc3)c(NC3CCCCC3)n2c1	none
O=C(Cc1csc(NC(=O)c2cnccn2)n1)Nc1ccc(-n2cccn2)cc1	mHTT CaM bind 97
O=C(Nc1cccc2cccnc12)c1ccc(Cl)cc1Cl	none
CCOc1ccccc1N1CCN(Cc2cc(C)[nH]n2)CC1	none
O=C(NCC(O)Cc1ccccc1)C(=O)NC1CC1 (stereo unspecified)	none
O=C(c1ccc(Cn2cncn2)cc1)N1CCc2ccccc2C1	none
COc1ccc(NC(=O)C2CCN(c3cc(N4CCCC4)ncn3)CC2)cc1OC	none
CC(Cl)C(=O)Nc1c(-c2ccc(C(F)(F)F)cc2)nc2ccccn12 (stereo unspecified)	mHTT CaM bind 55
CCOc1ncccc1C(=O)Nc1ccc(F)cc1F	none
COc1ccc(-c2cccc([C@H]3[C@@H]4C=CCC[C@@]4(C)C(=O)N3Cc3ccccc3)c2)cc1	mHTT CaM bind 69.6
CCN(CC)C(=O)C1CC(=O)N(CCc2ccc(OC)c(OC)c2)C1 (stereo unspecified)	none
CCc1cccc(NC(=O)N2CC=C(c3cn(C(C)C)c4ncccc34)CC2)c1	none
CCOc1cc(C)nc(-c2ccccc2O)n1	none
Cc1ccc(-c2csc(NCc3ccccc3)[n+]2Cc2ccccc2)cc1	none
Cn1ncc(N2CCCC(C(=O)NCCCN3CCCc4ccccc43)C2)cc1=O (stereo unspecified)	mHTT CaM bind 74.8
O=C1C(Nc2cccc(I)c2)=C(N2CCCCC2)C(=O)c2ccccc21	mHTT CaM bind 92
CCC(C(=O)N1CCc2nc(-c3ccccc3)ncc2C1)c1ccccc1 (stereo unspecified)	none
CCCCC[C@@H](C)N1C[C@H](COCc2ccccc2)Oc2cc(N3CC[C@@H](O)C3)ccc2S1(=O)=O	mHTT CaM bind 58
O=C(Nc1cc(F)ccc1F)C1CCN(c2ncnc3c2nc2n3CCCCC2)CC1	none
CC1=C(C#N)C(c2cccs2)C(C#N)=C(C)N1	none (no result: mHTT CaM bind)
CCC(=O)Nc1c(-c2cccc(OC)c2)n[nH]c1CC	Pf apPOL inh 69.6, mHTT CaM bind 91.4
O=C1C[C@@H]2CCN3C(=O)CCC[C@@H]([C@H]23)[C@@H]1Cc1ccccc1	none
COCCN1COc2ccc3c(=O)c(-c4ccc(OC)cc4)coc3c2C1	none
CCC(=O)NC(c1ccccc1OC)c1ccc2cccnc2c1O (stereo unspecified)	mHTT CaM bind 100
COc1ccc(NC(=O)C2CC(=O)N(CCc3c[nH]c4ccc(Cl)cc34)C2)cc1 (stereo unspecified)	mHTT CaM bind 87.4
Cc1ccc(N=C2NC(=O)CC(C(=O)Nc3ccc(F)cc3F)S2)cc1 (stereo unspecified)	none
COc1ccc(NC(=O)Cc2cn(C)c3ccccc23)cc1Cl	none
COc1ccc(C(=O)N2CCCN(C3CCN(CC4CC4)C3=O)CC2)cn1 (stereo unspecified)	none
O=C(Nc1sc2c(c1C(=O)NCC1CCCO1)CCCC2)c1cccc([N+](=O)[O-])c1 (stereo unspecified)	none
CCOc1ccc(NC(=O)C2CCCN(C(=O)c3cccc(C)c3)C2)cc1 (stereo unspecified)	none
COc1ccc(C(CC(=O)N2CCN(c3ccccc3)CC2)c2c(OC)cc(OC)c3ccc(=O)oc23)cc1 (stereo unspecified)	mHTT CaM bind 56
CN(C)c1ccc(NC(=O)c2cccc(I)c2)cc1	mHTT CaM bind 80
CCCN(CCC)C(=O)CSc1nc2n[nH]c(C)c2c(=N)n1-c1ccc(OCC)cc1	none
N#CC1=C(N)Oc2c(C=Nc3ccccc3)ccc(O)c2C1c1cccc([N+](=O)[O-])c1 (stereo unspecified)	mHTT CaM bind 100.0
CCN1CCCC1CNS(=O)(=O)c1cccc2nsnc12 (stereo unspecified)	none
Nc1ccc(-c2c3ccccc3nc3cc(N)ccc23)cc1	mHTT CaM bind 100.3
COc1ccccc1NC(=O)c1ccc(N2CCNC(c3ccccc3)C2)nc1 (stereo unspecified)	none
